Screening data: PubChem BioAssay, National Center for Advancing Translational Sciences (NCATS)
In the library only some 11% were active in any assay of this set; here they are far more common.
PNC assembly inh: perinucleolar compartment assembly inhibition; PC3M PTB-GFP, PNC prevalence imaging, 16 h; stronger effect = lower value; activity change (PNC), negative = inhibition, % at 10 µM; 3.1% of 140,000 active; AID 2417;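 active means readout at or below -70, meaning at least 70% loss of cells showing the perinucleolar compartment, a nuclear body marking cancer cells; inconclusive means readout between -30 and a set limit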;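 further: plate controls were DMSO wells for no effect and camptothecin positive control wells for full effect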
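Compounds are pinned in duplicate onto adhered PC3M cells stably expressing GFP-tagged PTB and incubated 16 h at 37 C. Cells are then fixed, nuclei stained with Hoechst, and PNC-positive cells counted.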
ALDH1A1 block: ALDH1A1 (human) enzyme inhibition. P00352. Purified ALDH1A1, NADH fluorescence, propionaldehyde substrate. Potency, µM (titrated, usually from 75.3 µM), without a hit: top-dose activity, negative = inhibition, usual class: inhibitors. 7.3% of 220,000 active. AID 1030;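 further: potency means the concentration at half of the fitted maximal effect; plate controls were no enzyme wells and a reference inhibitor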
HPGD block: inhibitors of human 15-hydroxyprostaglandin dehydrogenase (HPGD). P15428. purified HPGD, NADH fluorescence kinetic, PGE2 substrate. Potency, µM, without a hit: top-dose activity change, negative = inhibition, actives largely listed as inhibitors. 4.3% of 150,000 active. AID 894; further: potency means the concentration at half of the fitted maximal effect
Target sequence (P15428 whole entry, looked up): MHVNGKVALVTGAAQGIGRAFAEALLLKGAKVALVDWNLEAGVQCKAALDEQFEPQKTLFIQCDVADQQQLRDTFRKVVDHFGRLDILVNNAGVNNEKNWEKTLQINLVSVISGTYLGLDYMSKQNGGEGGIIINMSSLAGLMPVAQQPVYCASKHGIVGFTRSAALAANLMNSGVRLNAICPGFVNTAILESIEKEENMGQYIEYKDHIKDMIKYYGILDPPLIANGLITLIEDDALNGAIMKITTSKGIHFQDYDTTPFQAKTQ
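NADH formation kinetics: reaction with 30 uM PGE2 and 1 mM NAD+ (final), 20 nM enzyme, Tris-HCl pH 8 with Tween 20, after 15 min compound preincubation at room temperature. Fluorescence change, last versus first of five reads.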
* marks the source's active call; other numbers are inactive results; [ ] = another dose, or the depositor's remark. Unless noted, the call rests on the fitted dose curve; in most records, active means well fitted inhibition curve with a large enough effect (not every such curve was filed as active); inconclusive means small, poorly fitted or top-dose-only effect, or another doubt; inactive means no such curve, though single readings can be large or run the other way. Unless noted, on the % scale 0 is the no-effect control and ±100 the full control effect.

`Cc1nc(NC(=O)c2ccccc2)sc1-c1csc(Nc2ccc(F)cc2)n1` gave PNC assembly inh -100*, ALDH1A1 block inconclusive and HPGD block inconclusive.
CCOc1ccc(CCNC(=O)COC(=O)c2cc(OC)cc(OC)c2)cc1OCC was read as ALDH1A1 block -7%.
For Cc1nnc(SCC(C)C)[nH]c1=O the results were PNC assembly inh 7, ALDH1A1 block -4% and HPGD block -11%.
For C[C@@H](CS(=O)(=O)Cc1ccccc1)C(N)=O the results were ALDH1A1 block 0%[13.5 µM] and HPGD block -13%.
Cc1ccc(C(=O)c2ccccc2C(=O)OCC(=O)NCC2CCCO2)cc1 (configuration not stated) was read as ALDH1A1 block 5%.
For O=C(Nc1ccc(Cl)cc1C(=O)O)c1ccc2c(c1)C(=O)N(Cc1ccco1)C2=O the results were PNC assembly inh -9, ALDH1A1 block 3.8µM* and HPGD block inconclusive.
COCCOC(=O)c1[nH]c2c(c1C)C(=O)CC(c1ccccc1)C2 (configuration not stated) was read as PNC assembly inh -100*, ALDH1A1 block -9% and HPGD block -14%.
Screening Cc1cc(O)ccc1NC(=O)CCN1C(=O)c2ccc([N+](=O)[O-])cc2C1=O returned PNC assembly inh -98*, ALDH1A1 block 11µM* and HPGD block -14%.
For CN(C)C(=O)COC(=O)c1ccccc1Nc1ccc(SC(F)F)cc1 the results were PNC assembly inh -105*, ALDH1A1 block inconclusive and HPGD block inconclusive.
`COc1ccc(N=C2C(=O)Nc3ccccc32)cc1` gave PNC assembly inh 21, ALDH1A1 block inconclusive and HPGD block -13%.
`COc1ccc(CCNC(=O)c2ccc3c(=O)n(Cc4ccco4)c(=S)[nH]c3c2)cc1OC` gave PNC assembly inh inconclusive, ALDH1A1 block 2.5µM* and HPGD block -18%.
`CCN(CC)c1ccc(C2NCC(c3ccc([N+](=O)[O-])cc3)O2)cc1` (configuration not stated) gave PNC assembly inh -21, ALDH1A1 block 0.28µM* and HPGD block -11%.
For C#CCCCO/N=C1/C[C@@H](O)[C@@H](O)[C@@H]2[C@@H]3C(=O)N(CC)C(=O)[C@H]3CC[C@H]12 the results were ALDH1A1 block 2%[13.5 µM].
`CCOc1nc(NCCO)nc(NCCC2=CCCCC2)n1` gave PNC assembly inh -100*, ALDH1A1 block inconclusive and HPGD block -8%.
Screening CCOC(=O)C1(Cc2ccccc2)CCCN(C2CCCC2)C1 (configuration not stated) returned ALDH1A1 block 6%.
CN(C)CC(C)(C)CNC(C(=O)Nc1ccc(Cl)cc1C(F)(F)F)c1ccccc1 (configuration not stated) was read as ALDH1A1 block -3%.
`O=C1c2oc3ccc(F)cc3c(=O)c2C(c2ccncc2)N1CCN1CCOCC1` (configuration not stated) gave PNC assembly inh inconclusive, ALDH1A1 block -10% and HPGD block -13%.
COCCNC(=O)CCCC(=O)NCCOC was read as PNC assembly inh -6, ALDH1A1 block 2% and HPGD block 3%.
CCC(=O)OC1c2ccccc2C(=O)N1Cc1ccccc1 (configuration not stated) was read as PNC assembly inh -2, ALDH1A1 block -8% and HPGD block -11%.
For CC(=O)Nc1c(C(=O)N2CCN(c3ccccn3)CC2)cnn1-c1ccc(C)cc1 the results were PNC assembly inh 17, ALDH1A1 block inconclusive and HPGD block -20%.
O=C(NCc1ccc2c(c1)OCO2)c1ccc(CSCc2cccc(Cl)c2)o1 was read as PNC assembly inh -25, ALDH1A1 block -6% and HPGD block -23%.
c1ccc2c(-c3nnc4n3CCCCC4)c[nH]c2c1 was read as PNC assembly inh -19, ALDH1A1 block -15% and HPGD block 25µM*.
Screening COc1cc2nncc(SCc3ccc(Cl)c(Cl)c3)c2cc1OC returned ALDH1A1 block -13%[13.5 µM] and HPGD block -5%.
Screening N#CC(c1ccc(F)cc1)c1ccc(C(=O)c2ccccc2)cc1 (configuration not stated) returned PNC assembly inh inconclusive, ALDH1A1 block -39% and HPGD block 14µM*.
For CC(C)(C)C(=O)c1sc2nc(-c3cccs3)cc(C(F)(F)F)c2c1N the results were PNC assembly inh 4, ALDH1A1 block inconclusive and HPGD block inconclusive.
Screening COCCNC(=O)C(=O)NCCN1CCNCC1 returned ALDH1A1 block 7%.
`Cc1oc2nc(SCC(=O)N3CCCCC3)nc(N)c2c1C` gave PNC assembly inh 4, ALDH1A1 block inconclusive and HPGD block 1.4µM*.
`Cc1cc(F)ccc1S(=O)(=O)N(C(=O)c1ccncc1)c1ccc(OC(=O)c2ccncc2)cc1` gave ALDH1A1 block 6%.
For CCC(Oc1ccccc1)C(=O)Nc1ccccn1 (configuration not stated) the results were PNC assembly inh 20, ALDH1A1 block 2.8µM* and HPGD block -13%.
For COc1ccc(CCNC(=S)NCc2ccc(Cl)c(Cl)c2)cc1OC the results were ALDH1A1 block -5%.
For COc1cccc(C2CC(c3cccs3)=NN2S(C)(=O)=O)c1 (configuration not stated) the results were ALDH1A1 block -4%.
`COc1ccccc1/C=C/C=N/NC(=O)c1ccc2nc[nH]c2c1` gave ALDH1A1 block -6%.
CC(=O)NCCNc1nc(-c2ccc(C(=O)N(C)C)cc2)nc2ccccc12 was read as ALDH1A1 block 17%.
CCN(CC)C(=O)CSc1nc2sc(C)c(C)c2c(=O)[nH]1 was read as PNC assembly inh 43, ALDH1A1 block inconclusive and HPGD block 13µM*.
For COC(=O)N1CCC2(CC1)CCN(c1ccncc1)CC2 the results were ALDH1A1 block 6% and HPGD block 0%.
`O=C(Nc1ccc(Cl)cc1)OCc1cn(-c2ccccc2)nn1` gave ALDH1A1 block 7%.
Cc1ccc(S(=O)(=O)N[C@H]2COC(=O)[C@H](C)COC(=O)[C@H](C)NC(=O)C/C=C\[C@H]2C)cc1 was read as ALDH1A1 block 3%[13.5 µM].
CCc1ccccc1NC(=O)C(C#N)Cc1cccnc1 (configuration not stated) was read as PNC assembly inh -82*, ALDH1A1 block 3% and HPGD block -3%.
`COCCNC(=S)Nc1ccc2[nH]c(=O)[nH]c2c1` gave ALDH1A1 block 25µM*.
For Cc1cc(O)c(-c2cc(C(=O)Nc3ccc(S(=O)(=O)N4CCOCC4)cc3)[nH]n2)cc1C the results were PNC assembly inh -25, ALDH1A1 block 10% and HPGD block -2%.
`Cc1ccc(S(=O)(=O)NC(=O)NCCc2ccccc2)cc1` gave ALDH1A1 block 4%.
`O=C(O)c1ccc(NC(=O)c2cn(-c3ccccc3)nc2-c2ccccc2)cc1` gave ALDH1A1 block 1%.
